PubChem BioAssay (NCATS)
Records with an inconclusive call do not appear. Activity calls are given as the source filed them. The call rests on the fitted dose curve; in most records, active means well fitted activation curve with a large enough effect; inconclusive means small, poorly fitted or top-dose-only effect; inactive means no such curve, though single readings can be large or run the other way.

test: qHTS for Activators of Parkin Expression: LOPAC Validation Assay (FLuc Reporter) (AID 720573;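 on activation: 0% = DMSO and 100% = positive control compounds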); details: Cell line, PRKN promoter firefly luciferase reporter; series mostly up to 46.1 µM; activation: at the top concentration
Text: Parkin is an E3 ubiquitin ligase localized in the cytosol of cells expressed in many tissues, including brain, skeletal muscle, heart and liver tissues. One hour after stress induction by mitochondrial uncouplers (which mimic mitochondria damage by decreasing the mitochondrial inner membrane electrochemical gradient that is used to produce ATP), Parkin translocates from the cytosol to mitochondria in many cultured cell types, including neurons and HeLa cells. Administration of other mitochondrial poisons, such as Paraquat and azide in cells lacking mitochondrial DNA (mtDNA), induces Parkin translocation to mitochondria. […] It was proposed that Parkin (together with Pink1) mediates a mitochondrial quality control pathway to maintain organelle population fidelity by removing damaged mitochondria. Understanding the normal physiologic role of Parkin (and Pink1) may uncover novel treatment strategies for sporadic Parkinson's disease patients with mutation in these genes.
A cell based qHTS in 1536 well format was developed assess modulation of Parkin expression using a neuronal cell line that stably expresses a stably expresses a luminescent coincidence reporter (FLuc and NLuc reporters) behind the Parkin promoter. The LOPAC library is used to validate the assay for quantitative high-throughput screening. The data herein reports the signal from the FLuc reporter. An increase in this signal = activation of Parkin expression. For this assay , a positive control normalized signal increase corresponding to a high quality qHTS curve class in both luminescent channels is the desired outcome for this assay.
NIH Chemical Genomics Center [NCGC]
NIH Molecular Libraries Probe Centers Network [MLPCN]
Assay Submitter (PI): Richard Youle, National Institute of Neurological Disorders and Strokes (NINDS), NIH
[1] Narendra, D., et al., Parkin is recruited selectively to impaired mitochondria and promotes their autophagy. J Cell Biol, 2008. 183(5): p. 795-803.
[2] Suen, D.F., et al., Parkin overexpression selects against a deleterious mtDNA mutation in heteroplasmic cybrid cells. Proc Natl Acad Sci U S A, 2010. […] 11835-40.
[3] Cheng K, Inglese J. A coincedence reporter-gene system for high-throughput screening. Nat Methods. 2012: 9(10);937
Five microliters (1,500 cells/well) of the Parkin coincidence reporter cells were seeded to 1536 well assay plates (Greiner Catalog # 789173-F) and incubated at 37 C, 5% CO2 for 24 hours. Compounds (23 nL) were pinned using the Kalypsys robotic system equipped with 1536 pin head adaptor in 7-point dose response. The assay plates were incubated for additional 24 hr at 37 C, 5% CO2 followed by a volume reduction in each well to 2 uL using an automated plate washer/aspirator. Following the volume reduction,2 uL of FLuc detection reagent and plates were incubated for 10 minutes at room temperature. The FLuc luminescence signal was obtained using the PerkinElmer ViewLux plate imager and then 2 uL of NanoLuc detection reagent was added to the plates. After another 10 minute incubation, NanoLuc signal was obtained using the PerkinElmer ViewLux plate imager as before. Data from each channel was normalized to DMSO (neutral control) and the positive control compounds (100%).
Potency means the concentration at half of the fitted maximal effect.

Row | Compound | activation | Potency
1 | CC(=O)O[C@H]1C(=O)[C@@]2(C)C([C@H](OC(=O)c3ccccc3)[C@]3(O)C[C@H](OC(=O)[C@H](O)[C@@H](NC(=O)c4ccccc4)c4ccccc4)C(C)=C1C3(C)C)[C@]1(OC(C)=O)CO[C@@H]1C[C@@H]2O (some centres not stated) | -11.5% (inactive) | –
2 | O=c1c(O)c(-c2cc(O)c(O)c(O)c2)oc2cc(O)cc(O)c12 | 6.76% (inactive) | –
3 | Oc1ccc(-c2nc(-c3ccc(F)cc3)c(-c3ccncc3)[nH]2)cc1 | 5.09% (inactive) | –
4 | O=c1c(O)c(-c2ccc(O)cc2O)oc2cc(O)cc(O)c12 | 14.4% (inactive) | –
5 | COc1ccc2cc([C@H](C)C(=O)O)ccc2c1 | -8.04% (inactive) | –
6 | C[C@@H](N)C1CCC(C(=O)Nc2ccncc2)CC1 (some centres not stated) | -6.97% (inactive) | –
7 | CN(C)CCCC1(c2ccc(F)cc2)OCc2cc(C#N)ccc21 (configuration not stated) | 11.6% (inactive) | –
8 | Nc1ccn([C@@H]2O[C@H](CO)[C@@H](O)C2O)c(=O)n1 (some centres not stated) | -22.8% (inactive) | –
9 | O=C(O)c1cccnc1Nc1cccc(C(F)(F)F)c1 | 2.67% (inactive) | –
10 | CNC[C@H](O)c1ccc(O)c(O)c1 | -1.21% (inactive) | –
11 | COc1cc2c(cc1OC)C1CC(=O)C(CC(C)C)CN1CC2 (configuration not stated) | 2.11% (inactive) | –
12 | CC1(C)NC(=O)N(c2ccc([N+](=O)[O-])c(C(F)(F)F)c2)C1=O | -14.2% (inactive) | –
13 | Nc1nc(N)c(N=O)c(OCC2CCCCC2)n1 | 22.3% (inactive) | –
14 | Oc1ccc2ccccc2c1SSc1c(O)ccc2ccccc12 | -7.5% (inactive) | –
15 | CCOC(=O)C(C)Oc1cccc2c(=O)n(CC(=O)Nc3ccc4c(c3)OCCO4)ccc12 (configuration not stated) | -9.14% (inactive) | –
16 | O=C1c2c(O)cc(O)cc2OC(c2ccc(O)c(O)c2)C1O (configuration not stated) | 4.12% (inactive) | –

Row | Compound | activation | Potency
17 | Nc1nc(OCc2ccccc2)c2[nH]cnc2n1 | 9.04% (inactive) | –
18 | CC1(C)C(=O)N(CCN2CCC(C(=O)c3ccc(F)cc3)CC2)c2ccccc21 | 0.952% (inactive) | –
19 | O=c1ccc2ccc(O)c(O)c2o1 | -9.73% (inactive) | –
20 | NCCCCNCCCN | 8.54% (inactive) | –
21 | Cc1cccc(C#Cc2ccccc2)n1 | – | 2910 nM (active)
22 | COc1ccccc1N1CCN(CCN(C(=O)C2CCCCC2)c2ccccn2)CC1 | 2.52% (inactive) | –
23 | COc1cc2nc(N3CCN(C(=O)C4CCCO4)CC3)nc(N)c2cc1OC (configuration not stated) | 15.9% (inactive) | –
24 | O=C(CCc1ccc(O)cc1)c1c(O)cc(O)cc1O | 20.2% (inactive) | –
25 | O=Nc1c(-c2c(O)[nH]c3cc(Br)ccc23)[nH]c2ccccc12 | – | 2590 nM (active)
26 | OC(CN1CCN(c2cccc(Cl)c2)CC1)C(c1ccccc1)c1ccccc1 (configuration not stated) | -8.65% (inactive) | –
27 | Cc1cc(O)c2c(c1)C(=O)c1cc(O)cc(O)c1C2=O | 4.5% (inactive) | –
28 | CC(=O)N1CCN(c2ccc(OC[C@H]3CO[C@](Cn4ccnc4)(c4ccc(Cl)cc4Cl)O3)cc2)CC1 | -16.5% (inactive) | –
29 | O=C1NC(=O)C(c2ccccc2[N+](=O)[O-])=C1Nc1ccc(O)c(Cl)c1 | -3.82% (inactive) | –
30 | C[C@H](Cc1ccc(O)c(O)c1)[C@@H](C)Cc1ccc(O)c(O)c1 | -31.7% (inactive) | –
31 | NC(=NCc1ccccc1)NC(=O)c1nc(Cl)c(N)nc1N | 12.3% (inactive) | –
32 | CC(C)c1ccc2c(c1)c(SC(C)(C)C)c(CC(C)(C)C(=O)O)n2Cc1ccc(Cl)cc1 | 13.7% (inactive) | –
